SMILES strings stand for the structures. Out of some 16,000 compounds screened, about 250 (1.6%) were called active. This excerpt belongs to a sample that is enriched for actives. Values without a mark were called inactive.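 How the source made its calls: active means inhibition above the average over every tested compound plus 3 SD (cut at about 40% in these data); inactive means the rest.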

In the assay the test system is Hepatitis C virus NS3 helicase. Briefly: compounds blocking NS3h DNA binding – biochemical, fluorescence polarization, ChemBridge library, primary screen (AID 687043). The conditions noted are these: NS3h Cy5-dT15 DNA binding, at 100 µM, stronger effect = higher value.
Take `CSc1nsc(SC)c1NC(=O)OCC1([N+](=O)[O-])COC(C)(C)OC1`: the inhibition is 3.2%.

`Cc1ccc2[nH]c(C)c(CN3CCOCC3)c(=O)c2c1`: the inhibition is -1.6%.

Turning to `Cc1ccc(CCC(=O)Nc2ncc(Cc3ccc(F)cc3)s2)o1`, the inhibition was -10.4%.

Take `Cc1cccc(NC(=O)/C=C/c2ccc(F)cc2)c1`: the inhibition was 2.2%.

`CCCOC(=O)Cc1c(O)c2ccccc2[nH]c1=O`: the inhibition is -1.3%.

Take `Cc1ccc(N2C(=O)CC(NCc3ccc(F)cc3)C2=O)cc1` (configuration not stated): the inhibition is 5%.

As to `O=[N+]([O-])c1ccc2c(c1)S(=O)(=O)N=C2Nc1cccnc1`, the inhibition is -7.4%.

`O=C1NC(=O)C(=Cc2cc([N+](=O)[O-])cc(Br)c2O)C(=O)N1`: the inhibition is 48.9% (active).

Regarding `COc1ccc(C(=O)Oc2ccc3oc(=O)cc(C)c3c2)cc1OC`, the inhibition was 48.9% (active).

For the molecule `COC(=O)c1cc(NC(=O)c2ccc(OC)cc2)cc(C(=O)OC)c1`, the inhibition was 1.9%.

Regarding `Cc1cc(=O)oc2ccc(OCC(=O)O)cc12`, the inhibition was -3.9%.

As to `COc1ccc(-c2noc(-c3ccc(Br)cc3)n2)cc1`, the inhibition was 3.3%.

Take `Cc1cc(C)n(C(=O)c2cc(F)c(F)cc2Cl)n1`: the inhibition is 3.6%.

In the case of `COc1ccc(C2(CNC(=O)c3ccc(F)cc3)CCCC2)cc1OC`, the inhibition was 8.8%.

On to `Cc1ccnc(SC2CC(=O)N(c3ccccc3)C2=O)n1` (configuration not stated), for which the inhibition was 1.2%.

For the molecule `CCN1C(=O)C(=Cc2ccc(O)cc2)C(=O)NC1=S`, the inhibition is 65.4% (active).

On to `Cc1ccc(C(=O)Nc2ccc(C(C)C)cc2)cc1C`, for which the inhibition is 3.2%.

Take `CCOC(=O)c1c(CN(CCO)CCO)n(C)c2c1cc(OC(C)=O)c1c2c(-c2ccccc2)nn1-c1ccccc1`: the inhibition is -6.5%.

Regarding `O=C(COc1ccc(Br)cc1)Nc1cccc(C(F)(F)F)c1`, the inhibition was 3.2%.

With `CCN(CC)c1ccc(NC(=O)/C(=C\c2ccccc2)NC(C)=O)cc1`, the inhibition is 56.6% (active).

Take `COc1ccccc1N1CCN(S(=O)(=O)c2ccc(SC)cc2)CC1`: the inhibition is -1.6%.

For the molecule `O=C(Cn1cncn1)c1ccc(F)c(F)c1`, the inhibition is -2.3%.

Take `O=C(NC(=S)Nc1ccc(-c2nc3cc(Cl)ccc3o2)cc1)c1ccco1`: the inhibition is 124% (active).

In the case of `FC(F)(F)c1cc(/C=C/c2ccccc2)n[nH]1`, the inhibition was 10.2%.

In the case of `O=C(Nc1ccncc1)c1cc2ccccc2o1`, the inhibition was 11.4%.

As for `Oc1ccc(Br)cc1CN1CCN(Cc2ccccn2)CC1`, the inhibition is -7.5%.

As for `COc1ccc(C2C=C(Nc3ccccc3)C(=O)N2c2ccccc2)c(OC)c1` (configuration not stated), the inhibition is -9.5%.

`COc1ccccc1NC(=O)C(=O)NCc1ccccc1`: the inhibition was -0.6%.

In the case of `CCCCCCN1C(=O)C(=O)C(=C(O)c2ccccc2)C1c1ccccc1OC` (configuration not stated), the inhibition was 1.4%.

As to `CCOC(=O)C1=C(C)N=c2s/c(=C\c3ccc(F)cc3)c(=O)n2C1c1cccc(OC)c1` (configuration not stated), the inhibition is 10%.

Consider `O=C(CCc1ccccc1)N1N=C(c2cccc([N+](=O)[O-])c2)CC1(O)C(F)(F)F` (configuration not stated), for which the inhibition was 8.7%.

Regarding `CCC1=NN2C(=N)/C(=C/c3cc(Br)c(OCc4ccc(F)cc4)c(OC)c3)C(=O)N=C2S1`, the inhibition is 10.4%.

Take `Cc1ccc(S(=O)(=O)c2ccc(Sc3ccc(Cl)cc3)cc2)cc1`: the inhibition was 15.4%.

Turning to `O=C(Nc1cc(C(F)(F)F)ccc1Cl)C1CC(=O)N(c2ccc(Br)cc2)C1` (configuration not stated), the inhibition is 2.2%.

`O=C(/C=C/c1cccc([N+](=O)[O-])c1)Nc1ccc(O)c(-c2nc3ccccc3o2)c1`: the inhibition was 12.7%.

For `COC(=O)C1=C(C)NC2=C(C(=O)CC(c3ccc(OC)c(OC)c3)C2)C1c1ccc(OC)c(OC)c1` (configuration not stated), the inhibition was 7.3%.

In the case of `O=C1N=C(N2CCCC2)S/C1=C\c1cccc(Br)c1`, the inhibition was 9.8%.

For the molecule `Cc1ccc(C(=O)Nc2ccc(Cl)cc2)cc1[N+](=O)[O-]`, the inhibition was -9.5%.

For `Cc1ccc(/C=C/C(=O)Nc2cccc([N+](=O)[O-])c2)o1`, the inhibition was 6.1%.

On to `O=C(NNC(=O)c1ccc(-c2ccccc2)cc1)Nc1ccccc1`, for which the inhibition was 6.7%.

In the case of `COC(=O)c1ccccc1NC(=O)c1ccc(Cl)cc1`, the inhibition was -2.8%.

Consider `O=C(Nc1nccs1)c1ccc(NC(=O)C2CCCCC2)cc1`, for which the inhibition is 12.5%.

With `CCOc1ccc(NC(=O)C2=C(C)NC(=S)NC2c2c(OC)ccc3ccccc23)cc1` (configuration not stated), the inhibition is 6.9%.

On to `Cc1ccccc1OCC(=O)Nc1ccc(OC(F)(F)F)cc1`, for which the inhibition is 2.3%.

`C=C(C)COc1ccc2oc(C)c(C(=O)OC)c2c1`: the inhibition was 12.1%.

Regarding `CC(=O)Nc1ccc(NC(=S)NC(=O)/C=C/c2ccccc2)cc1`, the inhibition is -21.9%.

With `O=C(Nc1ccc(Oc2ccccc2)cc1)c1ccco1`, the inhibition is 12%.

As for `C=CCN1C(=O)/C(=C\c2cc(Cl)c(O)c(Cl)c2)SC1=S`, the inhibition is 21.3%.

Turning to `O=C1CS/C(=N/N=C\c2ccc([N+](=O)[O-])cc2)N1c1ccc(O)cc1`, the inhibition was 9.1%.

In the case of `CC(=O)C1=C(C)NC(C)=C(C(C)=O)C1c1cn(-c2ccccc2)nc1-c1cccs1`, the inhibition was 15.6%.

As to `CCOC(=O)c1c(C)nc2n(/N=C\c3ccc([N+](=O)[O-])cc3)c3ccccc3n12`, the inhibition is 6.3%.

As to `C=CCOc1ccccc1C=C1C(=O)NC(=O)NC1=O`, the inhibition was 34.9%.

Consider `CCOC(=O)c1ccc(NC(=O)CN(c2cccc([N+](=O)[O-])c2)S(=O)(=O)c2ccccc2)cc1`, for which the inhibition was 24.9%.

With `CCOc1ccc(C2(Cc3ccccc3)C(=O)c3ccccc3C2=O)cc1`, the inhibition was 5.5%.

As for `Cc1ccc2c(C)[n+](C)ccn12`, the inhibition is 15.6%.

Regarding `Cc1nc(SCC#N)c(C#N)c(C)c1C`, the inhibition was 9%.

On to `CCN(CC)c1ccc(/C=C2\C(=O)NC(=O)N(c3ccc(OC)cc3)C2=O)c(OC)c1`, for which the inhibition was -5.2%.

As for `O=C1NN(c2ccccc2)C(=O)/C1=C/c1c(Cl)cccc1Cl`, the inhibition was 8.3%.

Take `Cc1cc(I)ccc1NC(=O)COc1ccc(Br)cc1`: the inhibition was 8%.

Take `COc1ccc(N2C(=O)C3C4C=CC(C4=C(C)C)C3C2=O)c([N+](=O)[O-])c1` (configuration not stated): the inhibition is 15.2%.

On to `CCOC(=O)c1ccc(NC(=O)c2ccccc2OC)cc1`, for which the inhibition was 17.7%.

Turning to `Cc1cccc(OCCOc2ccc(Cl)cc2/C=C2/SC(=S)N(C)C2=O)c1`, the inhibition was 23.2%.

Turning to `CC(=O)Nc1c(C)cc(C2(c3cc(C)c(NC(C)=O)c(C)c3)CCCCC2)cc1C`, the inhibition is 2.3%.

As to `COc1ccc(C(=O)Nc2ccc(Br)cc2C)c(OC)c1`, the inhibition is 24.4%.

For the molecule `O=C(Nc1ccc(Cl)cc1)/C(=C\c1cccc([N+](=O)[O-])c1)NC(=O)c1cccs1`, the inhibition was 0.7%.

Regarding `C=CCN1C(=O)/C(=C\c2cc(OC)c(O)c([N+](=O)[O-])c2)C(=O)NC1=S`, the inhibition was 81.2% (active).

As for `O=C(Nc1ccc(Cl)c(Cl)c1)Nc1nnc(-c2ccc(F)cc2)s1`, the inhibition is 21.5%.

As for `Cc1cc(/C=C(/C#N)C(=O)Nc2ccc(F)cc2)c(C)n1-c1ccc(Cl)cc1`, the inhibition is -2.8%.

For `COc1cccc(C=C2C(=O)NC(=O)NC2=O)c1O`, the inhibition was 15.5%.

In the case of `CCOC(=O)C1=C(C)N=c2s/c(=C\c3ccc(C)o3)c(=O)n2C1c1cccc(OC)c1` (configuration not stated), the inhibition was 20.2%.

With `O=C(NC1C2CC3CC(C2)CC1C3)c1cccc(I)c1` (configuration not stated), the inhibition was 15.2%.

In the case of `O=c1cccc(-c2ccc(Br)cc2)o1`, the inhibition was 0.7%.

In the case of `O=C(/C=C/c1cc(Br)cs1)Nc1cccc(C(F)(F)F)c1`, the inhibition was 14.4%.

For the molecule `O=C(Nc1c(F)cc(F)cc1Br)c1cc2n(n1)C(C(F)(F)F)CC(c1cccs1)N2` (configuration not stated), the inhibition was 11.4%.

`Clc1ccc(Cn2c(CNc3ccc(Cl)cc3)nc3ccccc32)cc1`: the inhibition was 9.9%.

With `CC(C)(C)C(=O)COc1ccc2c(-c3ccccc3)cc(=O)oc2c1`, the inhibition was 14.2%.

Take `Cn1c(=O)n(CCOc2ccc(Br)cc2)c2ccccc21`: the inhibition is 13.9%.

Consider `CCCCNC(=O)C(=O)NCCCOC(C)C`, for which the inhibition is 4.2%.

For `CC(=O)Oc1ccccc1-c1nc2s/c(=C/c3ccco3)c(=O)n2n1`, the inhibition was 6.7%.

For the molecule `Cc1nc2c([N+](=O)[O-])cc(Br)cc2c(=O)[nH]1`, the inhibition is -12.6%.

Turning to `COc1ccccc1CNC(=O)C1CC(=O)N(c2ccc(F)cc2)C1` (configuration not stated), the inhibition is 1.7%.

`N#CC(C#N)=C1CCCc2ccccc2N1`: the inhibition is -4.1%.

`Cc1ccc(C(=O)N/C(=C/c2cccc3ccccc23)C(=O)N2CCCC2)cc1`: the inhibition is -0.3%.

Consider `CCOc1ccc(C2=C/C(=C/c3ccc(OC)c(OC)c3)C(=O)O2)cc1`, for which the inhibition is -0.3%.

As for `CCOC(=O)c1c(-c2ccc(C)cc2C)csc1NC(=S)NC(=O)c1ccccc1`, the inhibition was 3.9%.

With `Cc1oc2cc(Br)c(O)cc2c1C(=O)OC(C)C`, the inhibition is 9.4%.

For the molecule `O=c1c2c(nc3cc(-c4cccc(F)c4)[nH]n13)CCS2`, the inhibition was 57.3% (active).

For the molecule `CC(C)Nc1nc(-c2ccc(Cl)cc2)nc2ccccc12`, the inhibition is 19.8%.

Turning to `Cc1ccc([N+](=O)[O-])cc1NC(=O)C1CC1(c1ccccc1)c1ccccc1` (configuration not stated), the inhibition was 1.8%.

In the case of `COc1ccc(C2=N/C(=C/c3ccccc3OC)C(=O)N2c2ccccc2)cc1`, the inhibition is 8.2%.

Turning to `COC(=O)C(NC(=O)c1ccccc1)C12CC3CC(CC(C3)C1)C2` (configuration not stated), the inhibition is 7.5%.

Turning to `O=C(COc1ccc(Br)cc1)Nc1cccc2nsnc12`, the inhibition was 6%.

(Values after PubChem BioAssay AID687043 (Milwaukee Institute for Drug Discovery, 2013).)
